Laboratory results from PubChem BioAssay (NCI).
This is part of a sample that, as a whole, favours compounds with a hit. Of some 79,000 tested, about 15% had one in any assay. Unmarked numbers belong to inactive results. Active and inactive are the calls of the source. Cut-off read from the data, not from the text of the source: active = growth inhibition above about 70%; inactive = the rest.

Legend:
[1] = NCI Yeast Anticancer Drug Screen. Data for the wt1 strain (AID 149);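 note: 0% = growth of vehicle-treated wt1 cultures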; conditions: S. cerevisiae wt1 strain (SPY 50644) growth inhibition, hits give high values
How it was run: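 wt1 yeast, compound-treated; % growth inhibition vs vehicle control.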

[2] = NCI Yeast Anticancer Drug Screen. Data for the rad50EPP+ strain (AID 151);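 note: 0% = growth of vehicle-treated control cultures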; conditions: S. cerevisiae rad50 mutant strain, hits give high values
How it was run: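 rad50EPP+ yeast treated with test compounds. Readout: growth vs vehicle control.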

[3] = NCI Yeast Anticancer Drug Screen. Data for the mgt1 strain (AID 153); conditions: S. cerevisiae mgt1 mutant growth inhibition, hits give high values
How it was run: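 Growth inhibition relative to vehicle controls was scored for the mgt1 yeast strain after compound exposure.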

[4] = NCI Yeast Anticancer Drug Screen. Data for the rad50 strain (AID 155);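 note: 0% = growth of vehicle-only cultures of the same strain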; conditions: S. cerevisiae rad50 strain growth inhibition, hits give high values
How it was run: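 Genetically altered yeast (DNA repair pathway); compound treatment; growth inhibition vs vehicle ctrl.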

[5] = NCI Yeast Anticancer Drug Screen. Data for the mec2-1 strain (AID 157); conditions: S. cerevisiae mec2-1 strain, hits give high values
How it was run: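 Growth inhibition is read against vehicle-treated controls after compound exposure of the mec2-1 yeast strain, which is defective in DNA damage repair or cell cycle control.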

[6] = NCI Yeast Anticancer Drug Screen. Data for the rad14 strain (AID 159);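 note: 0% = growth of vehicle-treated control cultures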; conditions: S. cerevisiae rad14 strain growth inhibition, hits give high values
How it was run: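 Test compounds were applied to a repair-deficient yeast strain. Its growth was then compared with that of cultures given vehicle alone, and inhibition was expressed relative to those controls.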

[7] = NCI Yeast Anticancer Drug Screen. Data for the sgs1 mgt1 strain (AID 161);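 note: 0% = growth of cultures given vehicle only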; conditions: S. cerevisiae sgs1 mgt1 strain, hits give high values
How it was run: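 Yeast cells carrying a defined DNA-repair defect were exposed to test compounds. Growth inhibition was measured relative to vehicle-treated controls.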

[8] = NCI Yeast Anticancer Drug Screen. Data for the CLN2oe strain (AID 163);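 note: 0% = growth of vehicle-only control cultures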; conditions: S. cerevisiae CLN2oe strain, hits give high values
How it was run: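 Compound-treated yeast; growth vs vehicle ctrl = % inhibition. Genetically altered strain (cell-cycle control).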

[9] = NCI Yeast Anticancer Drug Screen. Data for the cln2 rad14 strain (AID 165);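 note: 0% = growth equal to vehicle treated cultures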; conditions: S. cerevisiae cln2 rad14 strain, hits give high values
How it was run: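 Growth inhibition, relative to vehicle-treated controls, is the read-out. The test organism is a yeast strain with defined genetic alterations, cln2 rad14.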

[10] = NCI Yeast Anticancer Drug Screen. Data for the bub3 strain (AID 167); conditions: S. cerevisiae bub3 mutant strain, hits give high values
How it was run: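 Yeast carrying a defined mutation is treated with each compound, and growth is compared with that of vehicle-exposed cells to give inhibition.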

[11] = NCI Yeast Anticancer Drug Screen. Data for the wt2 strain (AID 169);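 note: 0% = growth of vehicle-treated yeast cultures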; conditions: S. cerevisiae wt2 strain growth inhibition, hits give high values
How it was run: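 Compound exposure of yeast; growth compared with vehicle controls; inhibition reported.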

[12] = NCI Yeast Anticancer Drug Screen. Data for the mlh1 strain (AID 171);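 note: 0% = growth of vehicle-treated control cultures of the same strain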; conditions: S. cerevisiae mlh1 strain growth inhibition, hits give high values
How it was run: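 Compounds are applied to a genetically altered yeast strain, and its growth is compared with that of vehicle-treated cultures to give percent inhibition.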

[13] = NCI Yeast Anticancer Drug Screen. Data for the mlh1 rad18 strain (AID 175); conditions: S. cerevisiae mlh1 rad18 strain growth inhibition, hits give high values
How it was run: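 Cells of a genetically altered yeast strain, deficient in DNA damage repair, were treated with compound. Their growth was then compared with that of vehicle-treated cultures to give inhibition.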

[14] = NCI Yeast Anticancer Drug Screen. Data for the rad18 strain (AID 177); conditions: S. cerevisiae rad18 mutant growth inhibition, hits give high values
How it was run: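 Compounds are applied to a repair-deficient yeast strain, and growth is compared with that of vehicle-treated cultures to give percent inhibition.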

[15] = at 5.0 µM (retest, dose inferred, filed as 0.5)
[16] = at 50.0 µM (retest, dose inferred, filed as 5.0)

## CCCCCC(=O)C(C)(c1nc2n(c1O)/C(=N/C(=O)Nc1ccc(Cl)cc1)N=N2)c1nc2n(c1O)/C(=N/C(=O)Nc1ccc(Cl)cc1)N=N2
[1]; at 1.2 µM
  growth inhibition: 3%
[1]; at 3.7 µM
  growth inhibition: -4%
[1]; at 11.0 µM
  growth inhibition: -3%
[1]; at 33.0 µM
  growth inhibition: 1%
[1]; at 100.0 µM
  growth inhibition: 18%
[2]; at 1.2 µM
  growth inhibition: 8%
[2]; at 3.7 µM
  growth inhibition: 16%
[2]; at 11.0 µM
  growth inhibition: 32%
[2]; at 33.0 µM
  growth inhibition: 60%
[2]; at 100.0 µM
  growth inhibition: 79% (active)
[3]; at 1.2 µM
  growth inhibition: 2%
[3]; at 3.7 µM
  growth inhibition: 4%
[3]; at 11.0 µM
  growth inhibition: -5%
[3]; at 33.0 µM
  growth inhibition: 9%
[3]; at 100.0 µM
  growth inhibition: 57%
[4]; at 1.2 µM
  growth inhibition: 6%
[4]; at 3.7 µM
  growth inhibition: 0%
[4]; [15]
  growth inhibition: -7%
[4]; at 11.0 µM
  growth inhibition: 6%
[4]; at 33.0 µM
  growth inhibition: 24%
[4]; [16]
  growth inhibition: 14%
[4]; at 50.0 µM
  growth inhibition: -11.6%
[4]; at 100.0 µM
  growth inhibition: 44%
[5]; at 1.2 µM
  growth inhibition: -3%
[5]; at 3.7 µM
  growth inhibition: -1%
[5]; [15]
  growth inhibition: 20%
[5]; at 11.0 µM
  growth inhibition: 2%
[5]; at 33.0 µM
  growth inhibition: 8%
[5]; [16]
  growth inhibition: 41%
[5]; at 50.0 µM
  growth inhibition: -11.2%
[5]; at 100.0 µM
  growth inhibition: 30%
[6]; at 1.2 µM
  growth inhibition: -1%
[6]; at 3.7 µM
  growth inhibition: 2%
[6]; at 11.0 µM
  growth inhibition: -2%
[6]; at 33.0 µM
  growth inhibition: 4%
[6]; at 100.0 µM
  growth inhibition: 50%
[7]; [15]
  growth inhibition: 12%
[7]; [16]
  growth inhibition: 64%
[7]; at 50.0 µM
  growth inhibition: -5.1%
[8]; at 1.2 µM
  growth inhibition: -5%
[8]; at 3.7 µM
  growth inhibition: -8%
[8]; at 11.0 µM
  growth inhibition: -5%
[8]; at 33.0 µM
  growth inhibition: 2%
[8]; at 100.0 µM
  growth inhibition: 27%
[9]; [15]
  growth inhibition: -27%
[9]; [16]
  growth inhibition: 3%
[9]; at 50.0 µM
  growth inhibition: -23.3%
[10]; at 1.2 µM
  growth inhibition: -6%
[10]; at 3.7 µM
  growth inhibition: -9%
[10]; [15]
  growth inhibition: -42%
[10]; at 11.0 µM
  growth inhibition: -8%
[10]; at 33.0 µM
  growth inhibition: -1%
[10]; [16]
  growth inhibition: 38%
[10]; at 50.0 µM
  growth inhibition: 98.2% (active)
[10]; at 100.0 µM
  growth inhibition: 20%
[11]; at 1.2 µM
  growth inhibition: -1%
[11]; at 3.7 µM
  growth inhibition: -1%
[11]; at 11.0 µM
  growth inhibition: 4%
[11]; at 33.0 µM
  growth inhibition: 19%
[11]; at 100.0 µM
  growth inhibition: 45%
[12]; at 1.2 µM
  growth inhibition: -4%
[12]; at 3.7 µM
  growth inhibition: -1%
[12]; at 11.0 µM
  growth inhibition: 6%
[12]; at 33.0 µM
  growth inhibition: 22%
[12]; at 100.0 µM
  growth inhibition: 59%
[13]; [15]
  growth inhibition: -26%
[13]; [16]
  growth inhibition: 55%
[13]; at 50.0 µM
  growth inhibition: 7%
[14]; at 1.2 µM
  growth inhibition: -1%
[14]; at 3.7 µM
  growth inhibition: 7%
[14]; at 11.0 µM
  growth inhibition: 9%
[14]; at 33.0 µM
  growth inhibition: 21%
[14]; at 100.0 µM
  growth inhibition: 51%

## CCN(CC)CCSc1c2ccccc2nc2cc(NCC(=O)Nc3ccccc3-c3ccccc3NC(=O)CNc3ccc4c(SCCN(CC)CC)c5ccccc5nc4c3)ccc12
[1]; at 1.2 µM
  growth inhibition: -21%
[1]; at 3.7 µM
  growth inhibition: -16%
[1]; at 11.0 µM
  growth inhibition: -25%
[1]; at 33.0 µM
  growth inhibition: 23%
[1]; at 100.0 µM
  growth inhibition: 96% (active)
[2]; at 1.2 µM
  growth inhibition: 9%
[2]; at 3.7 µM
  growth inhibition: 10%
[2]; at 11.0 µM
  growth inhibition: -8%
[2]; at 33.0 µM
  growth inhibition: 38%
[2]; at 100.0 µM
  growth inhibition: 89% (active)
[3]; at 1.2 µM
  growth inhibition: 9%
[3]; at 3.7 µM
  growth inhibition: 17%
[3]; at 11.0 µM
  growth inhibition: 19%
[3]; at 33.0 µM
  growth inhibition: 85% (active)
[3]; at 100.0 µM
  growth inhibition: 97% (active)
[4]; at 1.2 µM
  growth inhibition: 13%
[4]; at 3.7 µM
  growth inhibition: 15%
[4]; [15]
  growth inhibition: 23%
[4]; at 11.0 µM
  growth inhibition: 15%
[4]; at 33.0 µM
  growth inhibition: 75% (active)
[4]; [16]
  growth inhibition: 96% (active)
[4]; at 50.0 µM
  growth inhibition: 89.5% (active)
[4]; at 100.0 µM
  growth inhibition: 95% (active)
[5]; at 1.2 µM
  growth inhibition: 23%
[5]; at 3.7 µM
  growth inhibition: 22%
[5]; [15]
  growth inhibition: 20%
[5]; at 11.0 µM
  growth inhibition: 16%
[5]; at 33.0 µM
  growth inhibition: 91% (active)
[5]; [16]
  growth inhibition: 98% (active)
[5]; at 50.0 µM
  growth inhibition: 89.5% (active)
[5]; at 100.0 µM
  growth inhibition: 97% (active)
[6]; at 1.2 µM
  growth inhibition: -14%
[6]; at 3.7 µM
  growth inhibition: -15%
[6]; at 11.0 µM
  growth inhibition: -12%
[6]; at 33.0 µM
  growth inhibition: 74% (active)
[6]; at 100.0 µM
  growth inhibition: 96% (active)
[7]; [15]
  growth inhibition: 21%
[7]; [16]
  growth inhibition: 97% (active)
[7]; at 50.0 µM
  growth inhibition: 89.2% (active)
[8]; at 1.2 µM
  growth inhibition: 2%
[8]; at 3.7 µM
  growth inhibition: 7%
[8]; at 11.0 µM
  growth inhibition: 11%
[8]; at 33.0 µM
  growth inhibition: 44%
[8]; at 100.0 µM
  growth inhibition: 96% (active)
[9]; [15]
  growth inhibition: 15%
[9]; [16]
  growth inhibition: 13%
[9]; at 50.0 µM
  growth inhibition: 41%
[10]; at 1.2 µM
  growth inhibition: 36%
[10]; at 3.7 µM
  growth inhibition: 30%
[10]; [15]
  growth inhibition: 27%
[10]; at 11.0 µM
  growth inhibition: 31%
[10]; at 33.0 µM
  growth inhibition: 92% (active)
[10]; [16]
  growth inhibition: 89% (active)
[10]; at 50.0 µM
  growth inhibition: 90.5% (active)
[10]; at 100.0 µM
  growth inhibition: 98% (active)
[11]; at 1.2 µM
  growth inhibition: -5%
[11]; at 3.7 µM
  growth inhibition: -3%
[11]; at 11.0 µM
  growth inhibition: 2%
[11]; at 33.0 µM
  growth inhibition: 48%
[11]; at 100.0 µM
  growth inhibition: 96% (active)
[12]; at 1.2 µM
  growth inhibition: -12%
[12]; at 3.7 µM
  growth inhibition: -7%
[12]; at 11.0 µM
  growth inhibition: -5%
[12]; at 33.0 µM
  growth inhibition: 80% (active)
[12]; at 100.0 µM
  growth inhibition: 96% (active)
[13]; [15]
  growth inhibition: 42%
[13]; [16]
  growth inhibition: 98% (active)
[13]; at 50.0 µM
  growth inhibition: 89% (active)
[14]; at 1.2 µM
  growth inhibition: 16%
[14]; at 3.7 µM
  growth inhibition: 12%
[14]; at 11.0 µM
  growth inhibition: 11%
[14]; at 33.0 µM
  growth inhibition: 69%
[14]; at 100.0 µM
  growth inhibition: 97% (active)
